# Compound activity deposited in PubChem BioAssay by National Center for Advancing Translational Sciences (NCATS).
# D2 ag-1 – Beta-Arrestin HTS for Positive Allosteric Modulators of the Human D2 Dopamine Receptor: Agonists | DiscoveRx PathHunter D2 beta-arrestin, luminescence, 90 min; 100% = 57 uM dopamine signal | activation, % (concentration not given with the values) | 0.084% of 360,000 active | AID 624465, 2012; in the data active = activation above about 40%; inconclusive = between about 15% and that limit
# Target sequence (P14416 whole entry, looked up): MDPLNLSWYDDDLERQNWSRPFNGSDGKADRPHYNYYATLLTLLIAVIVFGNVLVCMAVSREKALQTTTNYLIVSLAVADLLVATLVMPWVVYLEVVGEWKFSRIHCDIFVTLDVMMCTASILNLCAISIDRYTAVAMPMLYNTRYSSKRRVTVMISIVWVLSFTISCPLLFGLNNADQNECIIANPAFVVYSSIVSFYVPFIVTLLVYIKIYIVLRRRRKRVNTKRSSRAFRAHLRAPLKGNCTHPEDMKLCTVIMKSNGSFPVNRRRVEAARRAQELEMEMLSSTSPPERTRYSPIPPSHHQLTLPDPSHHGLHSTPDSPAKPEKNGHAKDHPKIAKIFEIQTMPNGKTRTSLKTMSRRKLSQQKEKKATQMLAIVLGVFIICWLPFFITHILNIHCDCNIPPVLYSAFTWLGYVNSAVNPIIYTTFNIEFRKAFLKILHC
#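 Agonist mode: compounds alone added to overnight-plated D2 PathHunter cells for 90 min at 37 C, with 57 uM final dopamine (EC100) defining full response. Beta-arrestin recruitment detected by chemiluminescent reagent, read after 1 h at ambient temperature.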
# D2 PAM-1 – Beta-Arrestin HTS for Positive Allosteric Modulators of the Human D2 Dopamine Receptor: Potentiators; D(2) dopamine receptor (Homo sapiens), P14416; DiscoveRx D2 beta-arrestin cells, luminescence, 90 min; 100% = 57 uM dopamine signal; potentiation, % (no concentration beside the values); 0.23% of 360,000 active; in the data active = potentiation above about 50%; inconclusive = mostly about 30% to 49%
#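 PathHunter beta-arrestin assay in DiscoveRx D2 cells. Compounds were added with an EC20 of dopamine (50 nM final) for 90 min at 37 deg C. Luminescence was read 1 h after detection reagent, with 57 uM dopamine as the EC100 control.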
# D2 antag – HTS Assay for Allosteric Antagonists of the Human D2 Dopamine Receptor: Primary Screen for Antagonists. D(2) dopamine receptor (Homo sapiens), P14416. 2% of 340,000 active. HEK293 TREx D2 cells, calcium flux, dopamine EC80. AID 485344, 2010. inhibition, % at 10 µM; in the data active = inhibition above about 30%; inactive = below that, where a call was filed; also: 0% is about no effect
#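 Overnight-induced (tetracycline, 30 C) HEK293 T-REx cells carrying force-coupled D2 receive a no-wash calcium dye, then compound, then EC80 dopamine at 180 s; signals are read kinetically throughout.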
# D2 ag-2 – HTS Assay for Allosteric Agonists of the Human D2 Dopamine Receptor: Primary Screen for Agonists. D(2) dopamine receptor (Homo sapiens), P14416. HEK293 T-REx D2 cells, calcium flux agonist mode. activation, % at 2 µM. 0.53% of 340,000 active. AID 485358, 2010;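 active = activation over 3 SD above normal in the single-dose calcium agonist read, cut at about 30% in these data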; also: 0% is about no effect
#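 Calcium-flux readout, 1 cycle/sec over 180 s following compound pin transfer, in inducible HEK293 Trex D2 cells (force-coupled); dopamine controls included. Positive calcium responses during this window marked compounds as potential agonists.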
# D2 PAM-2 – HTS Assay for Positive Allosteric Modulators of the Human D2 Dopamine Receptor: Primary Screen for Potentiators; potentiation, % at 10 µM; 0.34% of 340,000 active; AID 485347, 2010; D(2) dopamine receptor (Homo sapiens), P14416; HEK293 T-REx D2, calcium flux, EC20 dopamine potentiation;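 active = potentiation over 3 SD above the plate norm, cut at about 30% in these data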; also: 0% is about no effect
#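 Cells plated with tetracycline inducer and held overnight at 30 C; calcium dye loaded 30–90 min at room temperature; baseline taken, compound added and read 180 s; EC20 dopamine then added and read 180 s.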
# * = called active by the depositor; ? = inconclusive; . = not tested or not shown. An excerpt weighted towards active compounds, which were near 2.4% of everything screened.
SMILES,D2 ag-1,D2 PAM-1,D2 antag,D2 ag-2,D2 PAM-2
CCOc1ccc(N2CC(C(=O)NCCc3ccc(S(N)(=O)=O)cc3)CC2=O)cc1 (stereo not given),-2,-6,38*,1,14
O=C(NCCc1cccs1)c1ccc(Cn2c(SCc3ccc(F)cc3)nc3cccnc32)cc1,.,.,.,0,3
COc1ccc2c(c1)CCc1sc(NC(=O)c3ccco3)nc1-2,5,4,-2,-1,30*
O=C(NCc1ccc(Cl)cc1)C1CCCN(C(=O)c2ccc(Cl)cc2)C1 (stereo not given),-1,-1,38*,0,3
COCCn1c(C)cc(C(=O)COC(=O)c2ccc[nH]c2=O)c1C,0,4,62*,0,4
CCc1ccccc1NC(=O)Nc1cc(C(=O)NCc2ccc(C(C)C)cc2)ccc1N1CCCC1,.,.,.,-3,9
O=C(CSc1ccc(Br)cc1)NCC(c1ccco1)N1CCCCC1 (stereo not given),-4,3,39*,0,0
CCCNS(=O)(=O)c1ccc(OCC(=O)NCCCOC)cc1,1,-3,30*,1,-14
OC(COc1ccc2c(c1)CCC2)CN1CCN(c2ccccc2F)CC1 (stereo not given),15,-30,-21,1,8
OC(CCCN1CCCCC1)(c1ccccc1)c1ccc(C(F)(F)F)cc1 (stereo not given),0,-14,.,.,.
CN(CC(=O)N1CC=C(c2ccccc2)CC1)S(=O)(=O)c1ccc2c(c1)c(=O)n(C)c(=O)n2C,4,-19,31*,-1,4
CCS(=O)(=O)Nc1cc(-c2cn3ccc(C)cc3n2)ccc1C,.,.,.,0,-8
CCN(CC)C(=O)Cn1cc(SCC(=O)Nc2cc(OC)ccc2OC)c2ccccc21,.,.,.,.,-1
Cc1csc2nc(-c3cccc(NC(=O)c4ccc(S(N)(=O)=O)cc4)c3)cn12,.,.,.,0,1
O=C(Nc1cccc(C(F)(F)F)c1)C1CCN(S(=O)(=O)c2ccc(N3CCCC3=O)cc2)CC1,5,-30,64*,-1,-23
O=C(NCCN1CCOCC1)c1ccc2c(c1)N(Cc1ccccc1)C(=O)CS2,0,-9,-16,-1,.
COc1ccc(S(=O)(=O)N(CC(=O)Nc2ccccc2Cl)Cc2ccccc2)cc1,.,.,.,0,19
CCOc1ccc(C2CC(=O)N(c3cccc(F)c3)C3=C2C(=O)OC3)cc1 (stereo not given),.,.,.,0,-11
CCOC(=O)CNC(=O)Cn1cnc2c(nnn2-c2ccccc2)c1=O,1,-3,-7,0,14
Cc1ccc(S(=O)(=O)N(CC(=O)Nc2cccnc2)c2cccc([N+](=O)[O-])c2)cc1,-1,-21,50*,-1,-23
Cc1cccc(/C(N)=N/OC(=O)c2ccc3c(c2)OCO3)c1,?,57*,-9,1,5
Cc1cc(NC(=O)CCc2ccc(-c3ccccc3)o2)no1,-6,-19,33*,0,-16
CCC(CC)C(=O)NC12CC3CC(CC(C3)C1)C2,-2,-2,33*,-2,25
Cc1cc(=O)nc2c3ccccc3n(C(C)C(=O)Nc3cc(F)ccc3F)n12 (stereo not given),-2,-11,.,.,.
c1cnc2c(C3NCCc4c3[nH]c3ccccc43)cccc2c1 (stereo not given),-9,-95,36*,0,-21
SMILES,D2 ag-1,D2 PAM-1,D2 antag,D2 ag-2,D2 PAM-2
Cc1ccc(CNC(=O)COCc2cc(-c3ccc4c(c3)OCO4)on2)cc1,.,.,.,-2,-2
COc1ccc(C(=O)NCCn2cc(SCc3cccc(F)c3)c3ccccc32)cc1OC,.,.,.,-1,-4
COc1ccc(-n2c(Cc3cc(=O)[nH]c(=O)[nH]3)nnc2SCC(=O)Nc2cc(C(F)(F)F)ccc2Cl)cc1,-3,-15,41*,-1,-20
CCCCNC(=S)N(C)/N=C/c1c(F)cccc1F,0,-2,6,1,7
O=C(Nc1ccccc1F)c1ccc2c(Cl)c3c(nc2c1)CCC3,.,.,.,0,10
C=CCn1c(CNC(=O)c2ccccc2F)nnc1SCc1nc2ccccc2c(=O)[nH]1,13,-31,.,.,38*
COc1cc2[nH]c(=O)n(CCCCCC(=O)N3CCN(c4ccc(Cl)cc4)CC3)c(=O)c2cc1OC,.,.,.,0,10
CCOC(=O)/C(N=Nc1ccc2c(c1)OCO2)=C(\C)O,2,4,8,-1,119*
COc1ccccc1CNC(=O)CCCn1c(=O)c2ccccc2n(Cc2ccc(F)cc2)c1=O,.,.,.,0,1
Cc1ccc(NC(=O)CSc2nc3ccccc3n2CC(=O)N(C)C2CCCCC2)cc1C,.,.,.,0,5
COc1ccccc1OCc1ccc(C(=O)N/N=C/c2ccco2)cc1,-2,-25,44*,0,-18
Cc1cccc(/C(N)=N/OC(=O)c2ccc(Br)o2)c1,?,65*,6,0,4
CCOP(=O)(OCC)c1nc(-c2ccc(Br)cc2)oc1N1CCCCC1,-1,-4,.,.,.
CNCc1c(OCc2ccccc2)ccc2ccccc12,-3,-10,79*,0,-10
COC(=O)[C@@H]1C[C@@H]2CC[C@@H](O)C[C@@H]2N1Cc1ccc(OC)cc1,-2,-4,39*,1,9
COc1ccc(-c2cc(C(F)(F)F)n3nc(C(=O)OC(C)C)cc3n2)cc1,.,.,.,0,8
C/C(=N\NC(=O)c1cccnc1)c1cc(C)oc1C,-3,-8,33*,2,-7
Cc1nc2c(-c3ccccc3)cnn2c(N2CCOCC2)c1C,-3,-2,31*,0,-9
O=C(C1CCN(S(=O)(=O)c2ccccc2)CC1)N1CCc2ccccc21,-2,-4,28,98*,-12
CCc1ccc(NC(=O)c2ccc(Cn3nc(N4CCN(c5ccccc5)CC4)ccc3=O)o2)cc1,.,.,.,0,1
CCCCNC(=O)C1CCN(S(=O)(=O)c2c(C)noc2/C=C\c2ccc(OC)cc2)CC1,-4,-5,40*,-1,-18
CCN(CC(=O)Nc1cc(Cl)ccc1C)C(=O)COc1cccc2c1OC(C)(C)C2,-3,-30,43*,1,-22
CCCCSc1nnc(-c2c[nH]c3ccccc23)n1C,11,-5,8,0,-2
COc1ccccc1N1CC(C(=O)Nc2nc(C)cs2)CC1=O (stereo not given),-3,-17,7,0,-9
Cc1ccc(-n2ncc(C(=O)NCCCN3CCc4ccccc4C3)c2C2CCN(C(=O)OC(C)(C)C)CC2)c(C)c1,.,.,.,1,-22
COc1ccc(CCn2cc3c(c2-c2ccccc2Br)c(=O)n(C)c(=O)n3C)cc1OC,.,.,.,2,2
COc1ccccc1OCCCn1c(=O)oc2ccc(C)cc21,-2,1,-7,0,4
CC(=O)Nc1cc(-c2ccccc2)ccc1O,-2,1,-2,1,8
O=C(Nc1ccccc1C(=O)N1CCCC1)c1ncoc1-c1cccc(Cl)c1,4,-1,17,0,3
